Results as given in PubChem BioAssay.
Activity calls are given as the source filed them. Unless noted, no stated cut-off is given here; in the data, active means inhibition above about 36%; inactive means the rest.

Tested on: transactivating tegument protein VP16 (Human herpesvirus 1)
Experiment: compounds suppressing VP16-driven luciferase signal – cell-based, luminescence, single concentration, counter-screen for SRC2 inhibitor project (AID 652007)
Settings: cell-based VP16 transactivation luciferase reporter, at 8.9 µM, active compounds read high

Structure (SMILES)	inhibition
Cc1nnsc1C(=O)NC1CCCc2c1cnn2-c1ccc(C(C)(C)C)cc1 (stereo not given)	13.8% (inactive)
COc1ccc(NS(=O)(=O)c2ccc3c(c2)OCCO3)cc1OC	10.1% (inactive)
CNC(=O)c1cc(Oc2ccc(NC(=O)Nc3ccc(Cl)c(C(F)(F)F)c3)cc2)ccn1	29.9% (inactive)
N#Cc1cccc(C=C(C(=O)c2ccccc2)c2ccccc2)c1	23% (inactive)
COc1ccc(NC(=O)/C(Cl)=C(/Cl)S(=O)Cc2ccccc2)cn1 (stereo not given)	95.8% (active)
CCN(Cc1ccc(OC)c(F)c1)C(=O)CCl	31.8% (inactive)
C=CC(=O)N1C/C(=C/c2ccc(Cl)cc2)C(=O)/C(=C\c2ccc(Cl)cc2)C1	97% (active)
CN(C)c1ccnc2sc(C(N)=O)c(N)c12	-0.64% (inactive)

Biological target: Nuclear receptor coactivator 2 (Homo sapiens) (UniProt Q15596)
Experiment: inhibition of GAL4-SRC2 driven luciferase expression – cell-based, luminescence, HEK293, triplicate, confirmation (AID 652008;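 active means mean inhibition above 46.5%, the solvent-only control mean plus 3 SD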;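 further: 0% = DMSO-treated cells and 100% = Gossypol at 36 µM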)
Settings: HEK293 GAL4-SRC2 luciferase reporter, at 8.9 µM, active compounds read high

Chain of Nuclear receptor coactivator 2 (Homo sapiens) (Q15596 whole entry, looked up, the tested form may be a part): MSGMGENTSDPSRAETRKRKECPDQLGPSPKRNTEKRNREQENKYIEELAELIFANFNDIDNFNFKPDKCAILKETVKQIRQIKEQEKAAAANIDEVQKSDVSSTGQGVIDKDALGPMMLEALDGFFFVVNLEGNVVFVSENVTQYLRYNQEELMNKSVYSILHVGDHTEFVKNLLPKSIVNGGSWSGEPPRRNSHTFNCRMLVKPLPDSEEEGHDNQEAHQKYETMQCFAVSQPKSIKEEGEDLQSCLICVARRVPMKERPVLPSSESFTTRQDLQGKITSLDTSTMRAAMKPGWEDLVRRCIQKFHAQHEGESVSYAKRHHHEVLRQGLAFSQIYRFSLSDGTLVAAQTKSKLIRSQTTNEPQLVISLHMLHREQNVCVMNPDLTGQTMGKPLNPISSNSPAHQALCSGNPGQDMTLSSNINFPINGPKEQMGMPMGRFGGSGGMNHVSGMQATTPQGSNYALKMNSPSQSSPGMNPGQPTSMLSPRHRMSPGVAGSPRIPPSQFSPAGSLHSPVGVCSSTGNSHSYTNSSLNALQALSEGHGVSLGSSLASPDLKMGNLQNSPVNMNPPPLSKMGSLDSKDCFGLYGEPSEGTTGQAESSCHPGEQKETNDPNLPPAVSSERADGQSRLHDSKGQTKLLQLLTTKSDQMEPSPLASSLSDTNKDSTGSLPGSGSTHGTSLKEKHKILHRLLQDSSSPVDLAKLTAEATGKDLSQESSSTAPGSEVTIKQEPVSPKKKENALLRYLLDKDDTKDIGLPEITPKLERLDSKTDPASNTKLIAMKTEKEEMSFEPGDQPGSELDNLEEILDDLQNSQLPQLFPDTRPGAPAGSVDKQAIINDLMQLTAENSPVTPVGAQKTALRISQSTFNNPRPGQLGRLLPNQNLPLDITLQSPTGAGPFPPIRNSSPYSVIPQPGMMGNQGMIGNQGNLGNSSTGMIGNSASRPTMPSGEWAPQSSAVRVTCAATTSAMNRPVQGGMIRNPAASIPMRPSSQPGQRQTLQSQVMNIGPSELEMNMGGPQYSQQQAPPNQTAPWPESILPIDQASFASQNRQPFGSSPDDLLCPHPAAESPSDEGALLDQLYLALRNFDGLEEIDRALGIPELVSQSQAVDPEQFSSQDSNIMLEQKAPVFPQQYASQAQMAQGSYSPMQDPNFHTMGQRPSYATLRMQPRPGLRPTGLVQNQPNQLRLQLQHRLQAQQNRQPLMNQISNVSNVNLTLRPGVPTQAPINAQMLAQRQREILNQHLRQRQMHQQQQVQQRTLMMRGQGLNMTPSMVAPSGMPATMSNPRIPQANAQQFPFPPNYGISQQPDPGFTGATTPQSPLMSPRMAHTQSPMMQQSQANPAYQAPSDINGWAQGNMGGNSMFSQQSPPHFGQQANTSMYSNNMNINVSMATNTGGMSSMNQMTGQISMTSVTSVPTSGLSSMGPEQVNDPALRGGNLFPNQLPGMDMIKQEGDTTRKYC

Structure (SMILES)	inhibition
Cc1nnsc1C(=O)NC1CCCc2c1cnn2-c1ccc(C(C)(C)C)cc1 (stereo not given)	31.2% (inactive)
COc1ccc(NS(=O)(=O)c2ccc3c(c2)OCCO3)cc1OC	27.8% (inactive)
CNC(=O)c1cc(Oc2ccc(NC(=O)Nc3ccc(Cl)c(C(F)(F)F)c3)cc2)ccn1	58.7% (active)
N#Cc1cccc(C=C(C(=O)c2ccccc2)c2ccccc2)c1	62.2% (active)
COc1ccc(NC(=O)/C(Cl)=C(/Cl)S(=O)Cc2ccccc2)cn1 (stereo not given)	100% (active)
CCN(Cc1ccc(OC)c(F)c1)C(=O)CCl	49.5% (active)
C=CC(=O)N1C/C(=C/c2ccc(Cl)cc2)C(=O)/C(=C\c2ccc(Cl)cc2)C1	88.4% (active)
